Experimental data reported in PubChem BioAssay (Tox21).
Where “and” joins values, the source holds several entries; their conditions need not be identical. Equal entries are not always repeated. Records with an inconclusive call do not appear. A call without a number means that no potency is given here. Some compounds were tested as several samples or in several runs, with calls that do not always agree. Calls of active or inactive are those of the source. Unless noted, calls follow the shape of the dose curve; as a rule, active = well fitted curve in the direction sought with a large enough effect in the repeat runs; inconclusive = weak or mixed curves; inactive = no such curve, though single readings can be large; an effect the other way counts as inactive or inconclusive.

Experiments:
[1] = qHTS assay to identify small molecule antagonists of the estrogen receptor alpha (ER-alpha) signaling pathway using the BG1 cell line in the presence of 0.1 nM 17-beta-estradiol - cell viability counter screen (AID 1259241); also: nearly all actives have a fitted effect of over 40% in size; also: potency is read from the fitted curve at half-maximal effect
Procedure, shortened: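 Following 5 days in phenol red-free medium with charcoal-stripped serum, VM7Luc4E2 cells received test compounds alongside 0.1 nM 17beta-estradiol (final) at 37C for 22 hr. Live cells were then quantified via protease-substrate fluorescence.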

[2] = qHTS assay to identify small molecule antagonists of the androgen receptor (AR) signaling pathway using the MDA cell line in the presence of 0.5 nM R1881 - cell viability counter screen (AID 1259242); also: nearly all actives have a fitted effect of over 45% in size; also: potency is read from the fitted curve at half-maximal effect
Procedure, shortened: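 Human breast carcinoma MDA-kb2 cells, cultured without CO2, receive compounds alongside 0.5 nM (final) R1881 agonist. After 16 hr at 37C, viability is taken as live-cell protease signal.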

[3] = target: Estrogen receptor (Homo sapiens) (UniProt P03372); test: qHTS assay to identify small molecule antagonists of the estrogen receptor alpha (ER-alpha) signaling pathway using the BG1 cell line in the presence of 0.1 nM 17-beta-estradiol (AID 1259244); also: nearly all actives have a fitted effect of over 50% in size
Sequence of Estrogen receptor (Homo sapiens) (P03372 whole entry, looked up): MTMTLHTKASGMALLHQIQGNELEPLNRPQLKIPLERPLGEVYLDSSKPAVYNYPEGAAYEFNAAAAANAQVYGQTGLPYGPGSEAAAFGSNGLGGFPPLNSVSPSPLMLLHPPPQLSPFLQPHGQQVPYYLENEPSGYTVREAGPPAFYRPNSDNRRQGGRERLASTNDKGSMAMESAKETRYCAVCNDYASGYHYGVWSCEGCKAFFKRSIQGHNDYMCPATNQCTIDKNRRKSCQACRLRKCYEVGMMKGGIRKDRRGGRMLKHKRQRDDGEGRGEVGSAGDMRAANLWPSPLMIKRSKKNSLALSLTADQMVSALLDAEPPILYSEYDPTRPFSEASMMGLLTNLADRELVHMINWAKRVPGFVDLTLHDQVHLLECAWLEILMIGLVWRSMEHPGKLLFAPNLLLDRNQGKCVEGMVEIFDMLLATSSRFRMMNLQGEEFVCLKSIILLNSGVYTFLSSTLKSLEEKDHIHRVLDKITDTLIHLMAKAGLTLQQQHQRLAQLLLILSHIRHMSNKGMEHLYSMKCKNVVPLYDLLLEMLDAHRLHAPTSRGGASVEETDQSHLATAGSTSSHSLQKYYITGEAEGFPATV
Procedure, shortened: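 Seeding of stripped-serum-adapted VM7Luc4E2 cells, 24 h attachment, compound transfer, then 0.1 nM final 17beta-estradiol; after 22 h incubation, ONE-Glo reagent and luminescence reading.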

[4] = qHTS assay to identify small molecule HDAC inhibitors (AID 1259364);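 also: wild-type HCT-116 cells with endogenous class I/II HDAC activity; top concentration of the series differs between compounds; nearly all actives have a fitted effect of over 45% in size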
Procedure, shortened: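 After a 2 hr compound incubation (37C, 5% CO2), HCT-116 cells seeded at 1,500/well the day before received HDAC-Glo reagent; signal read as luminescence after 30 min at room temperature.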

[5] = qHTS assay to identify small molecule HDAC inhibitors - cell viability counter screen (AID 1259365); also: nearly all actives have a fitted effect of over 50% in size; also: potency is read from the fitted curve at half-maximal effect
Procedure, shortened: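 HCT-116 wild-type, overnight attachment; 2hr drug exposure, 37C; CellTiter-Glo luminescent ATP readout after 30min RT.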

[6] = qHTS assay to identify small molecule agonists of the sonic hedgehog signaling (Shh) pathway - cell viability counter screen (AID 1259366); also: nearly all actives have a fitted effect of over 50% in size; also: potency is read from the fitted curve at half-maximal effect
Procedure, shortened: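 Compounds in DMSO were pin-transferred onto 3T3 Gli1-Luc cells that had settled 4hr; plates then stood 24hr at 37C and 5% CO2. One hour before the end, CellTiter-Fluor was added and fluorescence recorded.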

[7] = qHTS assay to identify small molecule antagonists of the sonic hedgehog signaling (Shh) pathway - cell viability counter screen (AID 1259367); also: nearly all actives have a fitted effect of over 55% in size; also: potency is read from the fitted curve at half-maximal effect
Procedure, shortened: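 Cytotoxicity was assessed in parallel with Shh reporter activity by measuring live-cell protease fluorescence (CellTiter-Fluor) in NIH/3T3 cells stably carrying Gli1-Luc, treated with compound under conditioned medium stimulation for 23 hr plus 1 hr reagent incubation.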

[8] = qHTS assay to identify small molecule agonists of the sonic hedgehog signaling (Shh) pathway (AID 1259368; calls by dose curve;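 also: NIH/3T3-derived 3T3Gli1-Luc cells carrying a stable Gli1-driven firefly luciferase reporter; series mostly up to about 92 µM; nearly all actives have a fitted effect of over 15% in size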)
Procedure, shortened: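 Stable NIH/3T3 Gli1-Luc reporter clone; 24 hr cpd exposure after a 4 hr settling period; luminescence endpoint.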

[9] = qHTS assay to identify small molecule agonists of the androgen receptor (AR) signaling pathway in the presence of an antagonist - cell viability counter screen (AID 1259379); also: nearly all actives have a fitted effect of over 25% in size; also: potency is read from the fitted curve at half-maximal effect
Procedure, shortened: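 Counter screen for cell viability run in parallel with the AR agonist-mode luciferase assay. MDA-kb2 cells were co-treated with nilutamide (3.0uM final) and compounds, then incubated 16 hr at 37C, and CellTiter-Fluor fluorescence was measured.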

[10] = qHTS assay to identify small molecule agonists of the estrogen receptor beta (ER-beta) signaling pathway - cell viability counter screen (AID 1259380); also: nearly all actives have a fitted effect of over 30% in size; also: potency is read from the fitted curve at half-maximal effect
Procedure, shortened: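 In this qHTS counter screen, HEK293T cells carrying an ER-beta/UAS beta-lactamase reporter, grown in 2% charcoal-stripped FBS, received compound for 16 hr; ATP-based CellTiter-Glo luminescence was then read after 30 min at room temperature.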

[11] = qHTS assay to identify small molecule antagonists of the estrogen receptor beta (ER-beta) signaling pathway - cell viability counter screen (AID 1259382); also: nearly all actives have a fitted effect of over 55% in size; also: potency is read from the fitted curve at half-maximal effect
Procedure, shortened: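 HEK293T ER-beta-UAS-bla, 2% charcoal-stripped FBS; compounds + 1nM E2 16 hr 37C; CellTiter-Glo luminescence, 30 min RT.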

[12] = qHTS assay to identify small molecule agonists or antagonists of the thyroid stimulating hormone receptor (TSHR) signaling pathway - wild type cell line counter screen (AID 1259384; calls by dose curve)
Procedure, shortened: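 Wild-type HEK293 cells were plated 18 h at 37 C/5% CO2, pin-dosed with compound plus Ro20-1724 medium, held 30 min at room temperature, then given cAMP-d2 and anti-cAMP-cryptate; fluorescence was read after 1 h. Fifteen concentrations, triplicate.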

[13] = target: Thyrotropin receptor (Homo sapiens) (UniProt P16473); test: qHTS assay to identify small molecule antagonists of the thyroid stimulating hormone receptor (TSHR) signaling pathway (AID 1259385; calls by dose curve; also: nearly all actives have a fitted effect of over 20% in size)
Sequence of Thyrotropin receptor (Homo sapiens) (P16473 whole entry, looked up): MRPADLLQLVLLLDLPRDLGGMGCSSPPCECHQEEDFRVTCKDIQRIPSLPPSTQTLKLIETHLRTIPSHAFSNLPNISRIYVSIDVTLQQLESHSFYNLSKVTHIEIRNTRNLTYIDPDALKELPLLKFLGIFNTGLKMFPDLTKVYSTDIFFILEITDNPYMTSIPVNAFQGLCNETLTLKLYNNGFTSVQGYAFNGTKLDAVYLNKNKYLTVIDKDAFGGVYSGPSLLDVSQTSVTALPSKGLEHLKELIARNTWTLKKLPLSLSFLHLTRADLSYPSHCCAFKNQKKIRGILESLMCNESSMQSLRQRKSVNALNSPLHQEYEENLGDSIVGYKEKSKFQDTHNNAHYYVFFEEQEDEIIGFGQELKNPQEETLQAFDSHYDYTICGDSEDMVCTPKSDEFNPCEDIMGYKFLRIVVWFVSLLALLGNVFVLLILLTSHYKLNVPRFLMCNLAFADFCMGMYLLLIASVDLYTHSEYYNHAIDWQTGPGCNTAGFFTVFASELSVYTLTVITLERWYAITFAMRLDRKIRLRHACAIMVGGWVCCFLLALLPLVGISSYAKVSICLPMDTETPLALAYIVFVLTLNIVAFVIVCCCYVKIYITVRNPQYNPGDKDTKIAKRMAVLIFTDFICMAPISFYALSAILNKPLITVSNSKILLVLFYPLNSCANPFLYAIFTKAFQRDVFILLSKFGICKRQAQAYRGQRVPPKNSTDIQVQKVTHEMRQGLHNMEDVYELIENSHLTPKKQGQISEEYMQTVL
Procedure, shortened: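 TSHR-HEK293 cells were plated and held 18 h at 37C/5% CO2, then given compound plus Ro20-1724 and stimulated with TSH at 1.5 ng/mL final. After 30 min at room temperature, cAMP was detected with cAMP-d2/anti-cAMP-cryptate (1 h) by fluorescence.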

[14] = qHTS assay to identify small molecule phospholipidosis (PLD) inducers (AID 1259344; active = well fitted curve in the direction sought with a large enough effect; an effect the other way counts as inactive or inconclusive)
Procedure, shortened: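 Cells (HepG2, 900 per well) attach for 4 h, receive LipidTOX Red and compound together, incubate 24 h at 37 C, are fixed 30 min with paraformaldehyde/Hoechst, then imaged at one site per well.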

[15] = qHTS assay to identify small molecule antagonists of the sonic hedgehog signaling (Shh) pathway (AID 1259369; calls by dose curve; also: nearly all actives have a fitted effect of over 45% in size; also: potency is read from the fitted curve at half-maximal effect)
Procedure, shortened: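 Gli1 transcriptional reporter (firefly Luc) in NIH/3T3 background, conditioned-medium activated. 24hr exposure, luminescence endpoint.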

[16] = target: Estrogen receptor beta (Homo sapiens) (UniProt Q92731); test: qHTS assay to identify small molecule agonists of the estrogen receptor beta (ER-beta) signaling pathway (AID 1259377; active = well fitted activation curve with a large enough effect in the signal ratio in the repeat runs, not every such curve was filed as active; the % refers to the signal ratio)
Sequence of Estrogen receptor beta (Homo sapiens) (Q92731 whole entry, looked up): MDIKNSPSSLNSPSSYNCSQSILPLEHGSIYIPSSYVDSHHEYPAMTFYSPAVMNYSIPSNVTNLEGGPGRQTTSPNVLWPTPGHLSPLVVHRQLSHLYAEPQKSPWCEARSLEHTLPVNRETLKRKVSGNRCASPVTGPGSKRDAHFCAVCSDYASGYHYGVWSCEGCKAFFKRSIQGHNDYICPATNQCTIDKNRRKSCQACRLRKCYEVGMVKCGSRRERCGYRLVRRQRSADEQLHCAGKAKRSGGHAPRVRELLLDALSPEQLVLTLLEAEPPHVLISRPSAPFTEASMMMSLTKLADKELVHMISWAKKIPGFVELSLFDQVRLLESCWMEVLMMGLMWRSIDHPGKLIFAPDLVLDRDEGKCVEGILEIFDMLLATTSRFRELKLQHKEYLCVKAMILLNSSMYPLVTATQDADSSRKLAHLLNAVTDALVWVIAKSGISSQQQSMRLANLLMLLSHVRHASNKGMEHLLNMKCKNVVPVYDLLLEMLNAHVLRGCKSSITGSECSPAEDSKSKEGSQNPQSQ
Procedure, shortened: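 qHTS in ER-beta-UAS-bla HEK293T cells: 6 hr settling, then 16 hr compound at 37C, then LiveBLAzer substrate 2 h at RT before fluorescence reading.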

[17] = target: Estrogen receptor beta (Homo sapiens) (UniProt Q92731); test: qHTS assay to identify small molecule antagonists of the estrogen receptor beta (ER-beta) signaling pathway (AID 1259378; active = well fitted inhibition curve with a large enough effect in the signal ratio in the repeat runs, not every such curve was filed as active; the % refers to the signal ratio; also: potency is read from the fitted curve at half-maximal effect)
Procedure, shortened: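 ER-beta-UAS-bla HEK293T (GripTite) cells in 2% charcoal-stripped FBS medium were preincubated 6 hr at 37C, dosed with compound, then stimulated with 1 nM E2 (final) for 16 hr; beta-lactamase reporter read by B/G FRET fluorescence after 2 hr substrate loading.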

[18] = target: Estrogen receptor (Homo sapiens) (UniProt P03372); test: qHTS assay to identify small molecule agonists of the estrogen receptor alpha (ER-alpha) signaling pathway in the presence of an antagonist (AID 1259383; calls by dose curve; also: top concentration of the series differs between compounds; nearly all actives have a fitted effect of over 15% in size)
Procedure, shortened: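 ER-alpha agonism measured under antagonist challenge: 10.0nM ICI-182,780 (final) plus compound, 15 concentrations, 22hr, VM7Luc4E2 ERE-luciferase cells. Read by luminescence.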

SMILES | Potency [1] | Potency [2] | Potency [3] | Potency [4] | Potency [5] | Potency [6] | Potency [7] | Potency [8] | Potency [9] | Potency [10] | Potency [11] | Potency [12] | Potency [13] | outcome [14] | Potency [15] | Potency [16] | Potency [17] | Potency [18]
CC(C)(C#N)N=NC(C)(C)C#N | inactive | inactive | inactive | inactive | inactive | inactive | inactive | inactive | inactive | inactive | inactive | inactive | inactive | – | – | – | – | –
CCCCCCCCCC(CC)c1ccc(S(=O)(=O)O)cc1 (centres undefined) | inactive | inactive | – | inactive | – | inactive | inactive | inactive | inactive | – | – | – | – | inactive | – | – | – | –
C[N+](C)(C)CC(=O)[O-] | inactive | inactive | – | inactive | inactive | inactive | inactive | inactive | inactive | inactive | inactive | – | – | inactive | – | – | – | –
ClC(Cl)=C(Cl)C(Cl)=C(Cl)Cl | inactive | inactive | – | inactive | inactive | inactive | inactive | inactive | inactive | inactive | inactive | – | inactive | – | inactive | – | – | –
CCNc1nc(Cl)nc(NC(C)(C)C#N)n1 | inactive | inactive | – | inactive | inactive | inactive | inactive | inactive | inactive | inactive | inactive | inactive | inactive | – | 685 nM (active) | inactive | inactive | –
Oc1ccc(Cl)cc1Cl | inactive | inactive | – | inactive | inactive | inactive | inactive | inactive | inactive | inactive | inactive | – | – | – | inactive | inactive | inactive | inactive
Cc1ccc(N=CN(C)C=Nc2ccc(C)cc2C)c(C)c1 | inactive | inactive | – | inactive | – | inactive | inactive | inactive | inactive | 54.7 µM (active) and 30.6 µM (active) and inactive | inactive | inactive | inactive | inactive | 54.7 µM (active) and inactive | inactive | inactive | inactive
CCCCCCCC[N+](C)(CCCCCCCC)CCCCCCCC | 24.3 µM (active) and 27.3 µM (active) and 48.6 µM (active) | 17.2 µM (active) and 3.44 µM (active) and 15.4 µM (active) | – | inactive | inactive and 61.1 µM (active) | 48.5 µM (active) and 9.7 µM (active) and 19.3 µM (active) | 61 µM (active) and 10.9 µM (active) and 24.3 µM (active) | inactive | 12.2 µM (active) and 2.73 µM (active) and 24.3 µM (active) | 12.2 µM (active) and 27.3 µM (active) and 30.6 µM (active) | 12.2 µM (active) and 43.3 µM (active) and 24.3 µM (active) | inactive | inactive | – | 193 nM (active) and 48.6 nM (active) and 306 nM (active) | – | 17.2 µM (active) | –
CCN(CC)C(=O)C(C)Oc1cccc2ccccc12 (centres undefined) | inactive | inactive | – | inactive | inactive | inactive | inactive | inactive | inactive | inactive | inactive | inactive | inactive | – | inactive | inactive | inactive | –
CC[n+]1c(-c2ccccc2)c2cc(N)ccc2c2ccc(N)cc21 | 30.5 µM (active) | 24.2 µM (active) and 13.3 µM (active) | – | inactive | inactive | 54.2 µM (active) and inactive | 48.3 µM (active) and inactive | inactive | 24.2 µM (active) and 10.6 µM (active) | 1.53 µM (active) and 1.06 µM (active) | – | – | – | inactive | 17100 nM (active) | – | – | –
O=P(OCCCl)(OCCCl)OCCCl | inactive | inactive | – | inactive | inactive | inactive | inactive | inactive | inactive | inactive | inactive | – | – | – | inactive | inactive | inactive | –
CCOP(=O)(O)OCC (tested in a mixture with another compound) | inactive | inactive and 54 µM (active) | – | inactive | inactive | inactive and 48.2 µM (active) | inactive and 42.9 µM (active) | inactive | inactive and 27.1 µM (active) | inactive and 48.2 µM (active) | inactive and 30.4 µM (active) | – | – | – | 48.2 nM (active) | – | – | –
CCNCC | inactive | inactive | – | inactive | inactive | inactive | inactive | inactive | inactive | inactive | inactive | inactive | inactive | – | – | inactive | inactive | –
Nc1ccc2ccccc2c1 | inactive | inactive | inactive | inactive | – | inactive | inactive | inactive | inactive | inactive | inactive | – | – | – | inactive | – | inactive | –
CCOS(=O)(=O)OCC | inactive | inactive | – | inactive | inactive | inactive | inactive | inactive | inactive | inactive | inactive | – | inactive | – | inactive | inactive | inactive | –
OCCOCCO | inactive | inactive | – | inactive | inactive | 56.1 µM (active) and inactive | 14.1 µM (active) and inactive | inactive | inactive | inactive | inactive | – | – | – | 4.46 µM (active) and inactive | inactive | inactive | –
CC1(C)Cc2cccc(O)c2O1 | inactive | inactive | – | inactive | inactive | inactive | inactive | inactive | inactive | inactive | inactive | inactive | inactive | – | inactive | inactive | inactive | –
[CH3][Sn]([Cl])([Cl])[Cl] | inactive | inactive | – | inactive | – | inactive | inactive | inactive | inactive | inactive | inactive | – | inactive | – | inactive | inactive | inactive | –
